Hits are enriched below; roughly 1.2% of the tested compounds scored in any of these assays.
PKD1 kinase inh: inhibitors of human PKD1 kinase; PKD1 kinase fluorescence polarization assay; inhibition, % (test concentration not listed); 0.056% of 200,000 active; AID 797; in the data active means inhibition above about 50%
SUMO HTRF inh: inhibitors of human SUMOylation (UBC9). HTRF SUMOylation assay, SAE1/SAE2 + UBC9, in vitro. inhibition, % at 35 µM. 0.36% of 290,000 active. P63279. AID 2006; in the data active means inhibition above about 50%, passing the limit was not always enough
p97 ATPase inh: human p97 ATPase inhibition | 0.42% of 220,000 active | P55072 | recombinant p97 ATPase, Kinase-Glo ATP luminescence, 3 h | inhibition, % at 8 µM; in the data active means inhibition above about 15%
Target sequence (P55072 whole entry, looked up): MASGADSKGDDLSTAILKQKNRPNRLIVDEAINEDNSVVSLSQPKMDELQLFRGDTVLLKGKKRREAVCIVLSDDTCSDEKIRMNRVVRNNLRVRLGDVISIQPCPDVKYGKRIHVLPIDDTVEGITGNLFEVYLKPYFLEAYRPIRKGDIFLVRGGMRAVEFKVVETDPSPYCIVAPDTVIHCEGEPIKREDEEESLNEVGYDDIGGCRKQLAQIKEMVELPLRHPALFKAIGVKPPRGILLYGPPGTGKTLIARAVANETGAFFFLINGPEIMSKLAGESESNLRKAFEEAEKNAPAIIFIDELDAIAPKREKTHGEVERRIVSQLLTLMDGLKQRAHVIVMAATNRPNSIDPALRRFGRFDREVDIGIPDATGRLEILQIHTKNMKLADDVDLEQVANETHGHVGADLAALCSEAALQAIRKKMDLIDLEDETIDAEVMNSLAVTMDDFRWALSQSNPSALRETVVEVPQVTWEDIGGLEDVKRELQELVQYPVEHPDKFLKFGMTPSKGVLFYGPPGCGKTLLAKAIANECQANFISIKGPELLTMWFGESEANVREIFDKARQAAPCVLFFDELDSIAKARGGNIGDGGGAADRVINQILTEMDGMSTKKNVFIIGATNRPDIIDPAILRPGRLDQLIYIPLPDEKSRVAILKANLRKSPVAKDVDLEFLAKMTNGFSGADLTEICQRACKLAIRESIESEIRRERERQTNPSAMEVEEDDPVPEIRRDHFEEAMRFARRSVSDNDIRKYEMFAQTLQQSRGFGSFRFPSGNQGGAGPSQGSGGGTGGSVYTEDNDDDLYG
Redox H2O2 prof: compounds producing H2O2 with reducing agent – biochemical, NIH compound library profiling, artefact control for MLSCN library redox annotation, primary screen | DTT-dependent redox cycling H2O2, phenol red/HRP absorbance; 100% = 100 µM peroxide control, 0% = buffer | 0.03% of 200,000 active | AID 878 | activation, % at 10 µM;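 active means activation of at least 50% relative to the plate's high and low controls in the primary single-dose screen; inactive means activation below 50%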;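 further: compound incubated with DTT at 0.8 mM final as the reducing agent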
FAS TE block: FAS thioesterase (human) inhibition; inhibition, % at 15 µM; recombinant FAS-TE, OMFH fluorogenic substrate, fluorescence endpoint; AID 602261; 0.67% of 360,000 active;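 active means compounds whose normalised, plate-corrected inhibition of enzyme fluorescence in the single-dose primary screen is 50% or more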
Furin inh: inhibitors of human furin | P09958 | AID 463115 | purified furin, fluorogenic substrate cleavage | 0.061% of 220,000 active | inhibition, % at 20 µM or 30 µM; in the data active means inhibition above about 25%
FAS-TE inh conf: FAS thioesterase (human) inhibition, confirmation. shares compounds with FAS TE block. recombinant FAS-TE, OMFH fluorogenic substrate, fluorescence. inhibition, % at 15 µM. 45% of 2,300 active;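 active means compounds inhibiting the enzyme by at least 50% at 15 µM in any one of the replicates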
Large screens that a line does not name were inactive (follow-up assays come after a bar, where shown).

COc1ccc(S(=O)(=O)Nc2cccc(-c3ccc(N4CCCCCC4)nn3)c2)cc1OC	FAS TE block 54 (no result: PKD1 kinase inh, SUMO HTRF inh, p97 ATPase inh, Redox H2O2 prof, Furin inh) | FAS-TE inh conf inactive
COC(=O)C(CCCCNC(=O)c1ccc([N+](=O)[O-])cc1)NC(=O)c1ccc([N+](=O)[O-])cc1 (configuration not stated)	FAS TE block 50 | FAS-TE inh conf 52
COc1ccc2c(c1)[C@H]1[C@H](CO2)[C@H](c2ccccc2)[C@]2(C)C(=O)Nc3ccccc3C(=O)N12	none (no result: PKD1 kinase inh, SUMO HTRF inh, p97 ATPase inh, Redox H2O2 prof, Furin inh)
C/C(CC(=O)NCc1ccccc1Cl)=N/NC(=O)c1ccccn1	none (no result: PKD1 kinase inh, p97 ATPase inh, Redox H2O2 prof, Furin inh)
O=C(Nc1nnc(-c2ccccc2Cl)s1)C1CCN(S(=O)(=O)c2ccc(Cl)cc2)CC1	FAS TE block 72 | FAS-TE inh conf inactive
CCCCCOC(=O)c1c(N)n(CCOC)c2nc3ccccc3nc12	none
O=C(c1ccco1)N1CCN(Cc2cc(=O)oc3cc(O)ccc23)CC1	none (no result: PKD1 kinase inh, SUMO HTRF inh, p97 ATPase inh, Redox H2O2 prof, Furin inh)
COc1ccc(S(=O)(=O)N2CCC(C(=O)NCCC(=O)NC3CC3)CC2)cc1	none (no result: PKD1 kinase inh, p97 ATPase inh, Redox H2O2 prof, Furin inh)
COc1ccc(C(=O)NCC(=O)OCc2ccc([N+](=O)[O-])cc2)cc1	FAS TE block 52 | FAS-TE inh conf inactive
COc1ccc2c(c1)C(=O)N1[C@H]3c4cc(OC)ccc4OC[C@@H]3[C@H](c3ccccc3)[C@]1(C)C(=O)N2	FAS TE block 72 (no result: PKD1 kinase inh, SUMO HTRF inh, p97 ATPase inh, Redox H2O2 prof, Furin inh) | FAS-TE inh conf inactive
COc1ccc2c(c1)[C@H]1[C@H](CO2)[C@H](c2ccccc2)[C@]2(C)C(=O)Nc3cc(F)ccc3C(=O)N12	FAS TE block 54 (no result: PKD1 kinase inh, SUMO HTRF inh, p97 ATPase inh, Redox H2O2 prof, Furin inh) | FAS-TE inh conf inactive
Cc1ccc(S(=O)(=O)N(Cc2ccccc2)c2ccccc2C(=O)Nc2ccccc2C(=O)NCc2ccco2)cc1	FAS TE block 53 | FAS-TE inh conf inactive
COc1ccccc1N1CCN(Cc2cc(=O)oc3cc(C)cc(C)c23)CC1	none (no result: PKD1 kinase inh, SUMO HTRF inh, p97 ATPase inh, Redox H2O2 prof, Furin inh)
O=C(O)c1cc(NN=C2c3ccccc3-c3ccccc32)ccc1Cl	none (no result: PKD1 kinase inh, p97 ATPase inh, Redox H2O2 prof, Furin inh)
COc1ccc2c(c1)OC[C@H]1[C@H]2N2C(=O)c3cc(Br)ccc3NC(=O)[C@@]2(C)[C@H]1c1ccccc1	FAS TE block 86 (no result: PKD1 kinase inh, SUMO HTRF inh, p97 ATPase inh, Redox H2O2 prof, Furin inh) | FAS-TE inh conf inactive
COc1ccc(C(=O)Nn2c(SCc3cccc([N+](=O)[O-])c3)nc3ccccc3c2=O)cc1	FAS TE block 59 | FAS-TE inh conf 51
Cc1ccc(CNC(=O)c2ccc(N3CCC4(CC3)CC(c3ccccc3)=NO4)c(NC(=O)c3c(Cl)cccc3Cl)c2)cc1	FAS TE block 63 (no result: PKD1 kinase inh, SUMO HTRF inh, p97 ATPase inh, Redox H2O2 prof, Furin inh) | FAS-TE inh conf inactive
COc1cc(/C=N\NC(=O)CNC(=O)C(c2ccccc2)c2ccccc2)ccc1O	none (no result: PKD1 kinase inh, Redox H2O2 prof)
Cc1ccc(-c2nnc(Nc3ccc4c(c3)OCO4)c3ccccc23)cc1S(=O)(=O)NC(C)C	FAS TE block 51 | FAS-TE inh conf inactive
CCOC(=O)CNC(=O)CSc1cc(C)nc2ccc(OC)cc12	none
CC(=O)c1c(C)oc2ccc(N(C(=O)c3ccncc3)S(=O)(=O)c3ccccc3)cc12	none
CCOc1ccc(-n2c(N)c(C(=O)NCc3ccco3)c3nc4ccccc4nc32)cc1	none
CC(=O)Nc1cccc(-c2ccnc3c2CC(C)(C(=O)NCc2ccc(N(C)C)cc2)O3)c1 (configuration not stated)	none (no result: PKD1 kinase inh, SUMO HTRF inh, p97 ATPase inh, Redox H2O2 prof, Furin inh)
Cc1cc(=O)n2[nH]c(-c3ccccc3)cc2n1	none
COc1ccc2c(c1)OC[C@H]1[C@H]2N2C(=O)c3ccc(F)cc3NC(=O)[C@@]2(C)[C@H]1c1ccccc1	FAS TE block 84 (no result: PKD1 kinase inh, SUMO HTRF inh, p97 ATPase inh, Redox H2O2 prof, Furin inh) | FAS-TE inh conf inactive
COc1ccc(C2CC(c3ccccc3)=NN2S(=O)(=O)c2ccc(C)cc2)c(OC)c1 (configuration not stated)	FAS TE block 58 | FAS-TE inh conf inactive
C[C@@]12C(=O)Nc3cc(F)c(F)cc3C(=O)N1[C@H]1c3ccccc3OC[C@@H]1[C@@H]2c1ccccc1	FAS TE block 76 (no result: PKD1 kinase inh, SUMO HTRF inh, p97 ATPase inh, Redox H2O2 prof, Furin inh) | FAS-TE inh conf 44

Bioassay records deposited in PubChem by several laboratories.
